NIH3T3 tox – kills NIH 3T3 cells; NIH 3T3 viability, CellTiter-Glo ATP luminescence, 48-72 h; 94,000 tested, 4.3% active; Potency, µM (titrated, usually from 96.7 µM), for inactives: top-dose activity change, negative = cytotoxicity, actives largely listed as inhibitors; also: nearly all actives have a fitted effect of over 55% in size
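Mouse fibroblast NIH 3T3 cells, 400 per well, received compound via pintool and were incubated for 48 or 72 hr prior to CellTiter-Glo ATP luminescence measurement.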
HEK cytotox – HEK 293 cell cytotoxicity; Potency, µM (titrated, usually from 115 µM), without a hit: at the highest dose activity change, negative = cytotoxicity, usual class: inhibitors; 94,000 tested, 6.6% active; HEK 293 viability, ATP luminescence (CellTiter-Glo), 48-72 h; also: nearly all actives have a fitted effect of over 60% in size
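Viability of HEK 293 cells, plated at 250 cells/well, was judged by cellular ATP after compound treatment for 48 or 72 hr. Luminescence was imaged 10 min after CellTiter-Glo addition at room temperature.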
NPR1 antag – human Npr1 receptor antagonism; P16066; HEK293 hNpr1 GloSensor cGMP, ANP-stimulated luminescence; Potency, µM (doses to about 46.3 µM), for inactives: at the top dose activity change, negative = inhibition, actives largely listed as inhibitors; 76,000 tested, 1.6% active; AID 1347048; calls by dose curve; also: nearly all actives have a fitted effect of over 60% in size
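Compound pre-incubated 30 min at room temperature on GloSensor-loaded HEK293 cells stably carrying hNpr1 and the pGS-40F cGMP biosensor. Stimulation uses hNppA at 0.1 nM final; luminescence is taken at baseline and 20 min post-agonist.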
GPT2 inhibitor – inhibitors of human GPT2 alanine aminotransferase; Q8TD30; Recombinant GPT2, coupled pyruvate oxidase/HRP Amplex Red fluorescence; Potency, µM (series often up to 57.7 µM), without a hit: at the top dose activity change, negative = inhibition, actives largely listed as inhibitors; 100,000 tested, 0.25% active; also: nearly all actives have a fitted effect of over 60% in size
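Fluorescence read-out: pyruvate from GPT2 turnover coupled to pyruvate oxidase, HRP and Amplex Red (0.2mM ThPP, 0.2U/mL PO and HRP, 50uM Amplex final). Substrates 250uM a-KG, 2mM L-alanine; enzyme 10ng/uL; 30 min RT.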
Luciferase inh – inhibitors of firefly (Photinus pyralis) luciferase | P08659 | purified P. pyralis luciferase, luminescence, biochemical | Potency, µM (top dose mostly 115 µM), hits mostly inhibitors | 76,000 tested, 2.5% active; also: nearly all actives have a fitted effect of over 65% in size
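Purified 10nM P. pyralis luciferase with 10uM D-luciferin and 10uM ATP in 50mM Tris acetate pH 7.5, 10mM Mg acetate, 0.01% Tween-20, 0.05% BSA. qHTS titration; luminescence read by CCD imager.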
* = called active by the depositor; i = inactive; ? = inconclusive; nt = no result shown; ! = a repeat was not active; [ ] = remark or other dose. Only some compounds are listed: those with a hit (about 10% of all), similar ones and a draw of the others. Unless noted, calls follow the shape of the dose curve; as a rule, active = well fitted curve in the direction sought with a large enough effect; inconclusive = small, poorly fitted or top-dose-only effect, or another doubt; inactive = no such curve, though single readings can be large; an effect the other way counts as inactive or inconclusive. % is scaled to controls: 0 for no effect and ±100 for the full control effect; potency is read from the fitted curve at half-maximal effect.

SMILES	NIH3T3 tox	HEK cytotox	NPR1 antag	GPT2 inhibitor	Luciferase inh
Cc1ccc(C(=O)N2CCC3(CC(Cc4ccccc4)=NO3)C2)cc1 (stereo not drawn)	?	?	0%[70.6 µM]	-8%[88.5 µM]	i
COc1cccc(-n2nc(C(=O)O)cc2-c2ccc(C3CCCCC3)c(Cl)c2)c1	nt	nt	nt	-5%	nt
O=C(c1cccc(F)c1)N1CCCCCC1CN1CCOCC1 (stereo not drawn)	-11%	i	nt	?	nt
CCn1c2c(c(=O)n1Cc1ccccc1)CCN(C(=O)C1CCCO1)C2 (stereo not drawn)	?	i	0%[70.6 µM]	-17%[88.5 µM]	i
CC(C)CN1C(=O)CO[C@H](c2ccc(NC(=O)c3cccc(C#N)c3)cc2)[C@H]1CO	-28%[174 µM]	?	0%[70.6 µM]	4%[88.5 µM]	i
Cc1ccc(C2NC(=O)N(CC(=O)Nc3ccccc3)C3=C2C(=O)OC3)cc1 (stereo not drawn)	?	?	-9%	4%	i
O=C(NCCc1ccc(F)cc1)C1CCCN1C(=O)c1cccc(-c2ccccn2)c1 (stereo not drawn)	-22%	-2%	nt	i	nt
Cc1ncsc1C1N(C2CCN(Cc3cn(C)c4ccccc34)CC2)C(=O)C12CCCC2 (stereo not drawn)	-22%	79µM*	1%	0%	i
COc1cccc(Nc2ncc3c(n2)C(C)(C(=O)NCCN2CCOCC2)CC3)c1 (stereo not drawn)	?	?	-3%[70.6 µM]	3%[88.5 µM]	i
Cc1ccc(C2Cn3nnc(-c4noc(CNC(=O)c5ccccc5)n4)c3CO2)cc1 (stereo not drawn)	-6%	-8%	0%	i	i
COc1ccc2cc(C3CN(C(=O)c4cccn4C)CCO3)ccc2c1 (stereo not drawn)	40µM*	?	16µM*	?	4.5µM*
CC(=O)N1CCCC(N2C(=O)c3c(c(C)nn3-c3ccccc3)C2C2CC2)C1 (stereo not drawn)	?	-11%	nt	nt	nt
COc1ccccc1-c1ccnc(N[C@H]2CO[C@H]3[C@@H]2OC[C@@H]3NS(=O)(=O)c2ccc3ccccc3c2)n1	?	32µM*	?	-21%	i
Oc1ccccc1CN1C[C@H](O)C[C@H]1c1nc(-c2ccc3c(c2)OCO3)no1	-17%[138 µM]	-20%[172 µM]	-3%[70.6 µM]	-9%[88.5 µM]	?
COc1ccc(NC(=O)N2C[C@@H](F)C[C@H]2C(=O)N2CCc3ccccc3C2)cc1	-10%	2%	nt	1%	nt
O=C(Nc1cnc(-c2ccc(Cl)cc2)nc1)c1ccccc1Cl	2%	?	?	i	0.63µM*
COc1ccccc1-c1ccc(C(=O)N2CCC(NC(=O)NC(C)C)CC2)cc1	?	?	nt	i	nt
Cn1c(=O)cc(C(=O)NC2CCCc3c2[nH]c2ccc(Cl)cc32)c2ccccc21 (stereo not drawn)	?	32µM*	0%	i	i
Cc1nc2scc(CC(=O)NCC(C)C)n2c(=O)c1-c1cc(C)n(-c2ccc(C(C)C)cc2)n1	?	79µM*	-11%	?	?
CCc1ccc(CNC(=O)C2CCN(C(=O)c3ncn4c3COC(c3ccc(F)cc3)C4)CC2)cc1 (stereo not drawn)	-11%	-16%	0%	i	?
N#Cc1ccc(CN2CC3(Cc4ccccc4C(=O)N3)C2)cc1	35µM*	?	nt	-33%	nt
CC#CCn1cc2c3c(cccc31)[C@H](CC(C)C)N[C@H](C(=O)NCc1ccc(OC)cc1)C2	?	?	0%	3%	i
Cc1ccc(CN2C(=O)[C@@H]3C[C@@H](O)CN3C3(CN(Cc4ccccc4F)C3)C2=O)o1	-12%[174 µM]	-1%[172 µM]	-3%[70.6 µM]	i	i
O=C1COCC2(CN1Cc1ccccc1)CN(C(=O)C1(c3ccccc3)CC1)C2	79µM*	-1%[172 µM]	6%[70.6 µM]	-3%[88.5 µM]	i
COc1ccc(CN2Cc3[nH]nc(-c4ccc(C(=O)N5CCOCC5)cc4)c3CC2=O)cc1	-24%	79µM*	-7%	-13%	i
COc1ccc(C(=O)NC[C@H]2Cn3c(-c4ccc(F)cc4)cnc3CO2)cc1	?	?	?	-7%[88.5 µM]	i
Cc1ccc2oc([C@H]3CCN(Cc4c[nH]c5ccccc45)C3)nc2c1	56µM*	32µM*	?	?	i
CC(C)N1C(=O)C2(CCCCC2)C1C(=O)NCCCN1CCCCC1 (stereo not drawn)	i	1%	2%	1%	i
Cn1cc(CN2CCC(C(O)c3cccnc3)CC2)c(-c2ccc(C3CCCCC3)cc2)n1 (stereo not drawn)	79µM*	79µM*	6%	i	i
